Source: PubChem BioAssay (Tox21)
Results filed as inconclusive are left out. Active and inactive are the calls of the source. Unless noted, calls follow the shape of the full dose curve.

Legend:
[1] = Nuclear factor erythroid 2-related factor 2/antioxidant responsive element (Nrf2/ARE) small molecule agonists: qHTS cell viability counter screen in human keratinocytes (AID 1919968; active = well fitted curve in the direction sought with a large enough effect in the repeat runs; an effect the other way counts as inactive or inconclusive; also: nearly all actives have a fitted effect of over 55% in size; also: potency is read from the fitted curve at half-maximal effect)
Procedure, shortened: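 After a 5 h attachment period, ARE-reporter keratinocytes were dosed with compounds in DMSO and then cultured 23 h at 37 C. Cell viability came from CellTiter-Fluor signal read after a further 1 h.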

[2] = Nuclear factor erythroid 2-related factor 2/antioxidant responsive element (Nrf2/ARE) small molecule agonists: luciferase reporter gene qHTS assay in human keratinocytes (AID 1919969); also: nearly all actives have a fitted effect of over 35% in size; also: potency is read from the fitted curve at half-maximal effect
[3] = target: Gonadotropin-releasing hormone receptor (Homo sapiens) (UniProt P30968); test: Human gonadotropin-releasing hormone receptor (GnRHR) small molecule agonists, calcium flux assay in GnRHR-HEK293 cells (AID 1920063); also: nearly all actives have a fitted effect of over 35% in size
Procedure, shortened: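 We seeded human GnRHR-expressing HEK293 cells for 18 hours, loaded them with calcium dye for an hour at 37 C, added test compounds, and recorded fluorescence intensity kinetically for three minutes.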

[4] = target: KiSS-1 receptor (Homo sapiens) (UniProt Q969F8); test: Human kisspeptin (KISS1R) small molecule agonists, calcium flux assay in KISS1R-HEK293 cells (AID 1920064; active = well fitted curve in the direction sought with a large enough effect in the repeat runs; an effect the other way counts as inactive or inconclusive)
Procedure, shortened: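 Kinetic calcium assay, 1 s sampling over 3 min at Ex/Em 480/540, in HEK293 cells engineered with human KISS1R; compounds delivered in DMSO after 1 h dye loading.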

[5] = G protein-coupled receptor (GPCR) small molecule agonists, calcium flux assay: HEK293 wild type cell line counter screen (AID 1920065)
Procedure, shortened: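 Calcium-sensitive dye, loaded 1 h at 37 C into cells cultured 18 h, reports compound-evoked calcium release as fluorescence (Ex/Em 480/540), measured over 3 min. Agonist mode; 15-point titrations, triplicate.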

[6] = p53 small molecule agonists, cell-based qHTS assay with rat liver microsomes (AID 1963578)
Procedure, shortened: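 Agonist mode in p53RE-bla reporter cells, with compounds co-incubated 16 h at 37 C alongside 0.5 mg/mL rat liver microsomes and 0.5 mg/mL NADPH (final), followed by a 2 h LiveBLAzer detection step.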

[7] = p53 small molecule agonists, cell-based qHTS assay with rat liver microsomes: qHTS cell viability counter screen (AID 1963580); also: nearly all actives have a fitted effect of over 45% in size
Procedure, shortened: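 HCT-116 p53RE-bla, 4,000 cells/well, 5 h pre-incubation; cpd + rat liver microsomes 0.5 mg/mL + NADPH 0.5 mg/mL (final); 16 h, 37 C; CellTiter-Glo, 30 min RT; luminescence.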

[8] = p53 small molecule agonists, cell-based qHTS assay: qHTS cell viability counter screen (AID 1963581); also: nearly all actives have a fitted effect of over 45% in size
Procedure, shortened: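 Following 5 h attachment, HCT-116 p53RE-bla cells took up compound for 16 h at 37 C; the reporter was read with B/G FRET substrate (2 h RT), and viability then via CellTiter-Glo ATP luminescence.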

[9] = p53 small molecule agonists, cell-based qHTS assay (AID 1963582; active = well fitted activation curve with a large enough effect in the signal ratio in the repeat runs, not every such curve was filed as active; the % refers to the signal ratio; also: potency is read from the fitted curve at half-maximal effect)
Procedure, shortened: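 In this cell-based concentration-response screen, a p53 response element drives beta-lactamase; cells received DMSO-borne compounds after 5 h culture and were incubated a further 16 h before FRET substrate development.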

[10] = target: 5-hydroxytryptamine receptor 2A (Homo sapiens) (UniProt P28223); test: 5-hydroxytryptamine receptor 2A (HTR2A) small molecule antagonists, cell-based qHTS assay (AID 1963586); also: nearly all actives have a fitted effect of over 45% in size
Procedure, shortened: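 Antagonist-mode intracellular calcium assay: DOI (4 nM) added after 5 min compound pre-incubation at room temperature to dye-loaded HTR2A-CHO cells. Fluorescence followed for 3 min, sampled every second.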

[11] = target: 5-hydroxytryptamine receptor 2A (Homo sapiens) (UniProt P28223); test: 5-hydroxytryptamine receptor 2A (HTR2A) small molecule agonists, cell-based qHTS assay (AID 1963587); also: nearly all actives have a fitted effect of over 30% in size
Procedure, shortened: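 Kinetic calcium-flux fluorescence (2 min, 1 sec intervals) after compound addition in agonist mode. HTR2A-CHO cells were cultured 18 h, then dye-loaded 1 h at 37 C.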

[12] = target: Muscarinic acetylcholine receptor M1 (Homo sapiens) (UniProt P11229); test: Cholinergic receptor muscarinic 1 (CHRM1) small molecule antagonists, cell-based qHTS assay (AID 1963588); also: nearly all actives have a fitted effect of over 40% in size
Procedure, shortened: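 CHRM1-CHO calcium-flux assay, antagonist mode. Cells were seeded 18 h, dye-loaded 1 h at 37 C and given compound for 5 min at RT, then acetylcholine was added at 50nM. FDSS fluorescence was read 3 min; 15 concentrations, three runs.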

[13] = target: Muscarinic acetylcholine receptor M1 (Homo sapiens) (UniProt P11229); test: Cholinergic receptor muscarinic 1 (CHRM1) small molecule agonists, cell-based qHTS assay (AID 1963589); also: nearly all actives have a fitted effect of over 35% in size
Procedure, shortened: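 Measures agonist-induced intracellular calcium rise. Stable human CHRM1 CHO line, 1 h dye load at 37 C, compounds from DMSO, kinetic fluorescence read.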

[14] = cAMP Responsive Elements (CRE) small molecule agonists, cell-based qHTS assay (AID 1963590); also: potency is read from the fitted curve at half-maximal effect
Procedure, shortened: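 A CRE-responsive beta-lactamase reporter in HEK 293T cells was used. Treatment ran 3 h at 37 C; detection used LiveBLAzer B/G FRET substrate for 2 h at room temperature.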

[15] = cAMP Responsive Elements (CRE) small molecule antagonists, cell-based qHTS assay (AID 1963591; active = well fitted inhibition curve with a large enough effect in the signal ratio in the repeat runs, not every such curve was filed as active; the % refers to the signal ratio)
Procedure, shortened: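 HEK293T cells carrying a CRE-driven beta-lactamase reporter receive compound and NKH477 (0.25 uM final) for 3 h. Fluorescence from LiveBLAzer B/G FRET substrate is read after 2 h at room temperature.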

[16] = target: Beta-2 adrenergic receptor (Homo sapiens) (UniProt P07550); test: Adrenergic beta2 receptor (ADRB2) small molecule antagonists, cell-based qHTS assay (AID 1963592); also: series mostly up to about 92 µM; nearly all actives have a fitted effect of over 50% in size
Procedure, shortened: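 Cells (CHO, stable ADRB2 overexpression) incubated 18-20hr at 37C; compounds added from DMSO; agonist mix (1nM isoproterenol, 100uM IBMX, 25uM Ro-20-1724) added; 0.5hr RT; d2-cAMP and anti-cAMP-cryptate added; 1hr RT; 665/615 nm read.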

[17] = target: Beta-2 adrenergic receptor (Homo sapiens) (UniProt P07550); test: Adrenergic beta2 receptor (ADRB2) small molecule agonists, cell-based qHTS assay (AID 1963593);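 also: CHO cells stably overexpressing human ADRB2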
Procedure, shortened: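 CHO cells stably over-expressing ADRB2 were plated overnight at 37C, then dosed with compounds plus a stimulation mix containing 100uM IBMX and 25uM Ro-20-1724 for 0.5hr at room temperature. cAMP was measured by HTRF competition, 1hr.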

[18] = target: D(2) dopamine receptor (Homo sapiens) (UniProt P14416); test: Dopamine D2 receptor (DRD2) small molecule agonists, cell-based qHTS assay (AID 1963594); also: nearly all actives have a fitted effect of over 35% in size
Procedure, shortened: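 cAMP accumulation in DRD2-HEK293 cells measured by HTRF after 1 h detection; compounds added 10 min before NKH477 (200nM […]) forskolin-analogue stimulation, 30 min at room temperature, with Ro20-1724 present at 0.1 mM final.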

[19] = target: D(2) dopamine receptor (Homo sapiens) (UniProt P14416); test: Dopamine D2 receptor (DRD2) small molecule antagonists, cell-based qHTS assay (AID 1963595; active = well fitted inhibition curve with a large enough effect in the signal ratio in the repeat runs, with a control signal flat; the % refers to the signal ratio)
Procedure, shortened: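 HEK293 cells stably expressing DRD2, preincubated with 0.1 mM Ro20-1724 and compounds 10 min, were stimulated with 200 nM NKH477 plus 12 nM quinpirole for 30 min at room temperature; cAMP measured by HTRF (665/620 nm).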

[20] = p53 small molecule agonists, cell-based qHTS assay with human liver microsomes: qHTS cell viability counter screen (AID 1963579); also: nearly all actives have a fitted effect of over 45% in size
Procedure, shortened: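 Metabolically activated exposure: compounds, human liver microsomes and NADPH (0.5 mg/mL final apiece) were added to p53RE-bla cells seeded 5 h earlier, left 16 h at 37 C, and then assessed for viability by CellTiter-Glo luminescence.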

Measured: Potency

Chain of Gonadotropin-releasing hormone receptor (Homo sapiens) (P30968 whole entry, looked up): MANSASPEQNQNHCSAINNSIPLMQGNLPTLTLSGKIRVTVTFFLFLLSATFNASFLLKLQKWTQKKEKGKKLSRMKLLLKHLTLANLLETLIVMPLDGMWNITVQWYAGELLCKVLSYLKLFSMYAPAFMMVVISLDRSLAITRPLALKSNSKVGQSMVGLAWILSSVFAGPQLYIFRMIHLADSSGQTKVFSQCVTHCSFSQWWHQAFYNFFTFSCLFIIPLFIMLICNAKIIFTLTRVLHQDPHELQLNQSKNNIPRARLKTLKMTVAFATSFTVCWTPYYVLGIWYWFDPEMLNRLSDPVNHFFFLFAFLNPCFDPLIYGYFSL
Chain of Muscarinic acetylcholine receptor M1 (Homo sapiens) (P11229 whole entry, looked up): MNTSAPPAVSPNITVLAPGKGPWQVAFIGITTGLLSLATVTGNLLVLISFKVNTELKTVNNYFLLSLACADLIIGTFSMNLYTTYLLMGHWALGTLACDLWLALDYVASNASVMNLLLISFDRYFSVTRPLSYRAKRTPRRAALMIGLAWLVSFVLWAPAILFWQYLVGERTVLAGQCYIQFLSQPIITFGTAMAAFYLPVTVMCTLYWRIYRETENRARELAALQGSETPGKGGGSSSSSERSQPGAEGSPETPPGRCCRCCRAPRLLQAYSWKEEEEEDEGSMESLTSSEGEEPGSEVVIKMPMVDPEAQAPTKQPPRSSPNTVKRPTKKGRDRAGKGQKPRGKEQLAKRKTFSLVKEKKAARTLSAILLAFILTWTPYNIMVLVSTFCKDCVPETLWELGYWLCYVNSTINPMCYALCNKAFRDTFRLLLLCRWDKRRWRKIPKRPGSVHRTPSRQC
Chain of D(2) dopamine receptor (Homo sapiens) (P14416 whole entry, looked up): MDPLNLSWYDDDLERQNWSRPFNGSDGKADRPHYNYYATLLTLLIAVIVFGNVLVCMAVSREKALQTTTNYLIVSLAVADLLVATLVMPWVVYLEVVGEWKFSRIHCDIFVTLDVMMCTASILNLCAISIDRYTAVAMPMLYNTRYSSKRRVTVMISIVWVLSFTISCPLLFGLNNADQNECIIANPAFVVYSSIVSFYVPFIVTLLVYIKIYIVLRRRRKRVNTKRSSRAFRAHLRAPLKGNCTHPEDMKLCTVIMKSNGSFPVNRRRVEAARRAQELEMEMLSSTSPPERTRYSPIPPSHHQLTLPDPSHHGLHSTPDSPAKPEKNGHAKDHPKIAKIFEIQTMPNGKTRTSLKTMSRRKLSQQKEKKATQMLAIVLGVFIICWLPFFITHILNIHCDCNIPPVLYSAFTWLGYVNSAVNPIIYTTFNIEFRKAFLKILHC
Chain of KiSS-1 receptor (Homo sapiens) (Q969F8 whole entry, looked up): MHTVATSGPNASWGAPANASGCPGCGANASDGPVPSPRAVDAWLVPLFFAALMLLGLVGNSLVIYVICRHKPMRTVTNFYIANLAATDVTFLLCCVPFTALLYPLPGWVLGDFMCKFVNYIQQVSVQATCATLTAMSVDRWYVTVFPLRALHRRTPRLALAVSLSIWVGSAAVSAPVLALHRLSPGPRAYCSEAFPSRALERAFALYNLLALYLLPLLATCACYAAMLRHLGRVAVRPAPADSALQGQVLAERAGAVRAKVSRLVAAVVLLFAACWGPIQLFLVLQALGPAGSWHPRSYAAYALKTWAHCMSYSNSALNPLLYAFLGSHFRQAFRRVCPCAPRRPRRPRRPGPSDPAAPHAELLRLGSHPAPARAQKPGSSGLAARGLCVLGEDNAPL
Chain of 5-hydroxytryptamine receptor 2A (Homo sapiens) (P28223 whole entry, looked up): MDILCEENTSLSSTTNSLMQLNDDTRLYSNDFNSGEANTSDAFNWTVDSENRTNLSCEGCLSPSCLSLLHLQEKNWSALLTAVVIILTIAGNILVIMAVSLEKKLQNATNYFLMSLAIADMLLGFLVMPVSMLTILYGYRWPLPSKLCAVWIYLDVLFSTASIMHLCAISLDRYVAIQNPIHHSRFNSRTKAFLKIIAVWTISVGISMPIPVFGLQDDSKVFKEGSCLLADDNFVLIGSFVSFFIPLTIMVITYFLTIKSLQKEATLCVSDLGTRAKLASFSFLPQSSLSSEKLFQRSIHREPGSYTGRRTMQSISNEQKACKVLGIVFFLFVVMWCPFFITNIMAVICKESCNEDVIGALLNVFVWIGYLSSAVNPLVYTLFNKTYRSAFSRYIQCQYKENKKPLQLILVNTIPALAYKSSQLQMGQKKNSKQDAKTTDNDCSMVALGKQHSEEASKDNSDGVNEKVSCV
Chain of Beta-2 adrenergic receptor (Homo sapiens) (P07550 whole entry, looked up): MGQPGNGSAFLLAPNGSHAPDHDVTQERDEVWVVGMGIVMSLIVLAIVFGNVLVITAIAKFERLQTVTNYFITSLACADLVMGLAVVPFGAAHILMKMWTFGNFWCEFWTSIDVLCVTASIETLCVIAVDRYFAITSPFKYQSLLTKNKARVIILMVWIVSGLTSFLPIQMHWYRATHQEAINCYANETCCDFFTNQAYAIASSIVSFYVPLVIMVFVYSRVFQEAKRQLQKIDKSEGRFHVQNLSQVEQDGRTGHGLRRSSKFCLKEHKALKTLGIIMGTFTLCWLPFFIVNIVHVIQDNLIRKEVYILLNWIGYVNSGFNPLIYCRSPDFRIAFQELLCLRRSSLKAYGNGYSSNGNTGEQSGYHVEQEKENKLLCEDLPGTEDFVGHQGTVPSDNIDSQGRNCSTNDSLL

CCS(=O)(=O)c1ccc(OC)c(C(=O)OC)c1
not listed: [20]
inactive: all other assays above

O=c1[nH]c(=O)n([C@H]2C[C@H](O)[C@@H](CO)O2)cc1F
active: [9] 0.446 µM
inactive: [1] | [2] | [3] | [4] | [5] | [6] | [20] | [15] | [16] | [19]

C=CCOCC(O)CCl (configuration not stated)
not listed: [6] | [15] | [17]
inactive: all other assays above

Nc1ccc2ccccc2c1S(=O)(=O)O
active: [2] 44.1 µM
not listed: [9] | [17] | [20]
inactive: all other assays above

CC1(C)O[C@@H]2C[C@H]3[C@@H]4CCC5=CC(=O)CC[C@]5(C)[C@@]4(F)[C@@H](O)C[C@]3(C)[C@]2(C(=O)CCl)O1
not listed: [6] | [10] | [11] | [12] | [13] | [15]
inactive: all other assays above

ClCCOCCOCCCl
not listed: [7] | [8]
inactive: all other assays above

O=C(O)CCc1nc2ccccc2[nH]1
not listed: [6] | [17]
inactive: all other assays above

CC(C)(C)C(=O)c1ccccc1
not listed: [17] | [18] | [20]
inactive: all other assays above

Nc1nc(Cl)nc2c1ncn2[C@H]1C[C@H](O)[C@@H](CO)O1
active: [9] 0.572 µM | [14] 60.7 µM
not listed: [6] | [10] | [11] | [12] | [13] | [15] | [17]
inactive: all other assays above

CCCNC(C)C(=O)Nc1c(C)csc1C(=O)OC (configuration not stated)
not listed: [7] | [8] | [10] | [15] | [18]
inactive: all other assays above

CO[C@@]1(NC(=O)Cc2cccs2)C(=O)N2C(C(=O)O)=C(COC(N)=O)CS[C@@H]21
not listed: [6] | [9] | [19]
inactive: all other assays above

O=c1[nH]sc2ccccc12
inactive: [3] | [4] | [5] | [6] | [9] | [10] | [12] | [13] | [17] | [19]
active: [1] 24.3 µM | [2] 12.2 µM

C/C=C/C(=O)C1=C(C)CCCC1(C)C
not listed: [7] | [10] | [17]
inactive: all other assays above

CCO[Si](CCCS)(OCC)OCC
not listed: [14] | [20]
inactive: all other assays above

CCCC1CCOC(C)S1 (configuration not stated)
not listed: [6] | [9] | [19]
inactive: all other assays above

CCCCCCCCCCCC(=O)OCC
not listed: [6] | [14] | [18]
inactive: all other assays above

CC(C)N(C)C
not listed: [7] | [10] | [15] | [16] | [17]
inactive: all other assays above
